# Bioassay records as filed in PubChem BioAssay.
# AMA1 RON2 block = AMA1-RON2 (P. falciparum) interaction inhibition | AlphaScreen AMA1-biotinylated RON2 peptide binding | Potency, µM (top dose mostly 58.2 µM), actives largely listed as inhibitors | actives 0.2% (n = 360,000) | AID 720542; also: nearly all actives have a fitted effect of over 45% in size
#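 AMA1 (3D7) with his tag at 25 nM final met compounds first, then biotinylated RON2 peptide at 25 nM; detection used donor plus acceptor beads, 10 µg/mL apiece, read by AlphaScreen after 30 min at room temperature.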
# Pf growth 48h = inhibits P. falciparum growth in the first generation, 48 h; P. falciparum luciferase growth in erythrocytes, 48 h; actives 5.9% (n = 310,000); AID 504832; Potency, µM (series often up to 28.7 µM), hits mostly inhibitors
#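 Growth was read as firefly luciferase luminescence after a 48 h, 37 C, 5% CO2 exposure of compounds to reporter-bearing P. falciparum cultures (0.1% parasitemia, 2% hematocrit final) in Albumax-supplemented RPMI 1640.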
# Cycloheximide cs = counter-screen for Shiga toxin inhibitors: cycloheximide protein synthesis inhibition | cell reporter, cycloheximide protein synthesis inhibition counterscreen | max response, % | actives 12% (n = 300,000); in the data active = max response mostly above about 13%, no sharp cut-off; inactive = mostly below about 14%; also: read at 38.3 µM for the half of the compounds with a filed dose
# Pf growth 96h = inhibits malaria parasite growth, 96 h. P. falciparum luciferase reporter growth, 96 h. actives 6.9% (n = 320,000). Potency, µM (doses to about 28.7 µM), hits mostly inhibitors
#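 Plates of compound plus infected erythrocytes (2% hematocrit, 0.05% parasitemia final) incubate 96 hours, 37 C, 5% CO2. Detection reagent added; reduced luminescence from the parasites' luciferase reporter flags inhibition.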
# HCV inh = inhibitors of hepatitis C virus infection. AID 651820. Potency, µM (titrated, usually from 41.8 µM), actives largely listed as inhibitors. actives 3.4% (n = 340,000). Huh7.5.1 HCVcc-Cre infection, luciferase reporter, 44 h
#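 After 44 h co-culture of compound, cells and HCVcc-Cre (~0.5 moi), substrate is added for 15 min at room temperature and luciferase measured over 15 sec. Cells were seeded at 1,000/well and pre-cultured 4 h.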
# Shiga inhibitor = inhibitors of Shiga toxin in Vero cells; actives 9.2% (n = 290,000); Vero cells, Shiga toxin protein synthesis inhibition reporter; inhibition, % at 38.7 µM; in the data active = inhibition mostly above about 28%, no sharp cut-off; inactive = mostly below about 43%
# A number is an active result; . = inactive; ? = inconclusive; / = no result shown. A selection: hits, their analogues and other compounds. The true share with any hit is near 21%. Unless noted, calls follow the shape of the dose curve; as a rule, active = well fitted curve in the direction sought with a large enough effect; inconclusive = small, poorly fitted or top-dose-only effect, or another doubt; inactive = no such curve, though single readings can be large; an effect the other way counts as inactive or inconclusive.
SMILES,AMA1 RON2 block,Pf growth 48h,Cycloheximide cs,Pf growth 96h,HCV inh,Shiga inhibitor
Cc1ccc(Nc2nc3c(c(=O)[nH]c(=O)n3C)n2Cc2ccc(F)cc2)cc1,.,?,13,.,.,26
O=[N+]([O-])c1ccc(NCCCc2ccccc2)cc1,.,/,/,/,/,/
O=C(CSc1nnc(-c2ccc(Cl)s2)o1)N1CCOCC1,/,.,.,?,/,62.0
O=C(Cc1ccc(Br)cc1)NCCc1ccc(F)cc1,.,.,.,.,.,.
Cc1ccccc1NC(=O)COc1ccc2oc(=O)cc(C)c2c1,.,.,.,.,.,.
COc1ccc(N2C(=O)CC(c3ccccc3)CC2=O)cc1,.,.,/,.,.,/
O=C(N/N=C/c1c[nH]c2ccccc12)c1ccc(O)c(O)c1,.,.,24,.,.,64
COc1ccc(NC(=O)c2nc(S(=O)(=O)Cc3cccc(C)c3)ncc2Cl)c(OC)c1,.,.,.,.,?,.
Cc1ccc(NS(=O)(=O)c2ccc(C(=O)N3CC(C)OC(C)C3)cc2)cc1 (stereo unspecified),.,?,.,13µM,.,.
S=C(NCCOCCOCCNC(=S)Nc1ccccc1)Nc1ccccc1,.,6.6µM,.,.,.,.
O=C(CCc1nnc(COc2ccccc2)o1)NCc1ccccc1C(F)(F)F,.,.,17,.,.,.
CC(C)=CCCC(C)CN1CCC(n2nccc2NC(=O)c2ccc3c(c2)OCO3)CC1 (stereo unspecified),.,10µM,.,?,?,.
CCCC(=O)N1CCN(c2nnc(-c3ccccc3)c3ccccc23)CC1,.,?,.,.,.,/
N#C/C(=C\c1ccc(OC(=O)c2ccc(Br)s2)cc1)c1nc2ccccc2[nH]1,.,.,22.0,?,.,38.5
CC(C)NC(=O)C1(C)CCN1Cc1ccc(Cl)cc1 (stereo unspecified),.,/,/,/,/,/
Cc1ccc(C[n+]2c(-c3ccc(C)cc3)cc(-c3ccc(C)cc3)cc2-c2ccc(C)cc2)cc1,.,0.33µM,/,?,2.2µM,/
O=C(CCCn1c(SCC(=O)Nc2ccccc2Cl)nc2ccccc2c1=O)NCC1CCCO1 (stereo unspecified),.,?,.,.,?,.
Cc1ccc(NC(=O)c2ccc(-c3nn(C)c(=O)c4ccccc34)cc2)cc1,.,/,.,10µM,13µM,.
COc1cc(CNC(C)(C)CO)cc(Br)c1OCc1ccccc1,.,?,.,?,.,.
OCCC1CN(Cc2cccn2-c2cccnc2)CCN1C1CCCC1 (stereo unspecified),.,.,.,.,.,.
CCOC(=O)c1nc(Nc2ccc(Nc3ccccc3)cc2)c2ccccc2n1,?,?,.,?,11.2µM,.
CCCC(C)(C)C(=O)N1CCC1(C)C(=O)Nc1cccc2ccccc12 (stereo unspecified),.,/,/,/,/,/
O=C(N/C(=C\c1ccc(F)cc1)C(=O)N1CCOCC1)c1ccccc1,.,.,.,.,.,.
COCCn1c(-c2ccc(OC)cc2)c(-c2ccc(OC)cc2)oc1=O,.,8.28µM,.,13.1µM,.,.
Cc1ccc(NC(=O)Nc2nnc(-c3ccccc3)o2)cc1,.,.,51,.,.,77
SMILES,AMA1 RON2 block,Pf growth 48h,Cycloheximide cs,Pf growth 96h,HCV inh,Shiga inhibitor
Cn1nc(-c2ccc(C(=O)Nc3cccnc3)cc2)c2ccccc2c1=O,.,6.6µM,.,?,.,.
CCN1CCN(c2ccc(S(=O)(=O)N3CCCCC3)cc2NC(=O)Cc2ccc(OC)cc2)CC1,.,9.3µM,.,5.9µM,.,.
COc1ccc(-c2noc(N3CCCC(C(=O)Nc4ccc(C(C)=O)cc4)C3)n2)cc1 (stereo unspecified),.,?,28,?,?,.
Cc1ccc2[nH]c(O)c(N=Nc3nc4ccccc4s3)c2c1,.,.,.,?,.,.
O=C(CSc1nnc(-c2ccc(F)cc2)o1)Nc1ccc(S(=O)(=O)N2CCCCCC2)cc1,.,9.28µM,.,.,.,.
CCOC(=O)CSc1nc(C)c2ccccc2n1,.,.,11,/,?,.
CC(C)(C)c1ccc(C(=O)n2cnc3ccccc32)cc1,.,.,30,?,.,64
Cc1cc(N2CCN(C)CC2)nc2ccc(NC(=S)N3CCN(c4ccccn4)CC3)cc12,.,.,.,9.28µM,.,.
Cc1ccc([C@@]2(OC(=O)c3ccccc3)C(=O)N(C(=O)OC(C)(C)C)c3ccccc32)cc1,.,/,/,/,/,/
CCOC(=O)CSc1cc(=O)n(CC)c2ccccc12,.,.,.,10µM,.,.
CSc1nc(N)nc(SCC(=O)C(C)(C)C)c1C#N,.,/,.,?,?,.
CCc1ccc(C(=O)CSc2n[nH]c(C)n2)cc1,.,.,44,.,.,111
O=C1CCCN1CCC(=O)N1CCCC(N2CCN(c3ccccc3F)CC2)C1 (stereo unspecified),.,.,.,.,.,.
CN(O)/C=N/C(=S)Nc1ccc(Cl)cc1Cl,.,.,.,.,.,.
COc1ccc(CN(C(=O)/C=C/C(=O)c2ccc(OC)cc2O)C(C(=O)NC2CCCCC2)c2ccncc2)cc1 (stereo unspecified),.,12µM,.,.,.,.
COc1cc(NC(=O)c2ccccc2Cl)ccc1NC(=O)c1ccco1,.,.,41,.,.,.
COc1ccccc1CCNC(=O)c1ccc(NC(=O)CC2SC(N3CCCCC3)=NC2=O)cc1 (stereo unspecified),.,12µM,/,10µM,?,/
O=C(O)c1ccc(NS(=O)(=O)c2cccc(C(=O)Nc3cccc(C(=O)O)c3)c2)cc1,.,/,.,.,.,.
CSc1nc(COC(=O)NC(C)C)c(COC(=O)NC(C)C)n1Cc1ccccc1,.,/,/,/,/,/
CCOC(=O)C(=O)N(C)c1c(CC)nc2c(OCc3ccc(OC(F)F)cc3)cccn12,.,/,/,/,/,/
COc1ccc(N(CC(=O)NCCC2=CCCCC2)S(=O)(=O)c2ccccc2F)cc1,.,?,.,10.4µM,?,.
CC1(C)C2CCC1(C)C(OCCNCCOC(=O)Nc1ccccc1)C2 (stereo unspecified),.,?,.,.,.,.
Cc1cc(N)n(-c2ccc(S(=O)(=O)c3ccc(C(C)C)cc3)cc2)n1,.,.,.,.,.,.
